# Source: PubChem BioAssay AID1962 (The Scripps Research Institute Molecular Screening Center, 2009)
# In all, about 300,000 compounds went through this assay and about 2,500 (0.83%) were called active.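 Rule for the calls: active = inhibition above the mean of all tested compounds plus 3 SD, set per screening campaign (cut at about 24% in these data); inactive = the rest.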 The sample as a whole holds a higher share of actives than the screen did.
# Tested on: tRNA 2'-phosphotransferase TPT1 (Candida albicans SC5314)
# Experiment: tRNA 2'-phosphotransferase blockers, C. albicans – biochemical, fluorescence polarization, primary screen (AID 1962);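 note: plate controls were DMSO alone for no effect and ferristatin control at 100 nM for full effect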
# Settings: recombinant caTPT1, FP RNA substrate dephosphorylation; at 5 µM; stronger effect = higher value
row,SMILES,inhibition
1,O=C(CCc1ccccc1)Nc1ccnn1C1CCN(Cc2ccc(OCCO)cc2)CC1,-3.8% (inactive)
2,NC1=NC(=O)C(Cc2cccc(Cl)c2)S1 (stereo not given),-2.15% (inactive)
3,CN(c1ccc(OCC(=O)OCC(=O)Nc2cccc([N+](=O)[O-])c2)cc1)S(=O)(=O)c1ccc(F)cc1,-1.05% (inactive)
4,O=[N+]([O-])c1cccc(/C=N/Nc2ncc(Br)cn2)c1,0.84% (inactive)
5,Cc1cc(/C=N/NC(=O)c2cccnc2)c(C)n1CC(C)C,-3.6% (inactive)
6,CC(=O)n1c(C=Nc2ccccc2)c(O)c2ccccc21,37.8% (active)
7,Cc1ccc(Nc2ccc(C(N)=O)cc2[N+](=O)[O-])cc1,-0.98% (inactive)
8,CC(C(=O)Nc1ccc(F)c(F)c1F)N1CCCCCC1 (stereo not given),-0.32% (inactive)
9,O=C(Nc1ccc([N+](=O)[O-])cc1)OCCc1ccccn1,0.72% (inactive)
10,CCOc1ccc(N=Cc2c(O)n(-c3cccc(C)n3)c(=O)c3ccccc23)cc1,1.89% (inactive)
11,COc1ccc(/C=C(\NC(=O)c2ccccc2)C(=O)NCCN2CCOCC2)cc1OC,-0.34% (inactive)
12,COc1ccc(NC(=O)CN(C)C(=O)c2ccc(COc3ccccc3)o2)cc1,1.15% (inactive)
13,CCOC(=O)c1ccccc1CN1C(=O)c2ccccc2S1(=O)=O,-6.64% (inactive)
14,Cn1c2ccccc2c2cc(/C=C(\NC(=O)c3ccccc3)C(=O)NCC(=O)O)ccc21,86.7% (active)
15,O=C(CN1C(=O)NC(Cc2ccccc2)(Cc2ccccc2)C1=O)NCC1CCCCC1,0.35% (inactive)
16,Cc1ccc(N2CCN(C(=O)c3cccs3)CC2)c(C)c1,-2.58% (inactive)
17,COc1ccc(C(C(=O)NC2CCCCC2)N(C(=O)Cc2c[nH]c3ccccc23)c2ccccc2)cc1OC (stereo not given),4.78% (inactive)
18,Cc1ccc(Nc2nc(Cl)c(C=O)s2)cc1,54.2% (active)
19,O=C(NCCCN1CCOCC1)c1cnn2c(-c3ccccc3)cc(-c3ccccc3)nc12,-0.23% (inactive)
20,O=C1Nc2ccccc2/C1=C/c1ccnc2ccccc12,-1.13% (inactive)
21,CCc1ccc(Nc2n[n+](-c3ccccc3)c(-c3cccc(Cl)c3Cl)s2)cc1,-1.82% (inactive)
22,Cn1ccc(=NC=C(C#N)C#N)c2ccccc21,25.3% (active)
23,COc1ccc(Cc2nc(-c3ccccn3)no2)cc1OC,48.4% (active)

row,SMILES,inhibition
1,CC1CCN(C(=O)c2ccc(CSc3ccc(Cl)cc3)cc2)CC1,-4.05% (inactive)
2,CC(NC(=S)Nc1ccccc1)C(c1cccs1)N1CCOCC1 (stereo not given),-0.68% (inactive)
3,Cc1ccc2cc(/C=N/Nc3ccc(C(=O)O)cc3)c(Cl)nc2c1,24.6% (active)
4,Cc1ccc(Nc2ccccc2N)cc1,38.5% (active)
5,COc1ccc2c(c1)CCNC2Cc1ccc(OC)c(O)c1 (stereo not given),-2.2% (inactive)
6,Cc1ccc(N=Cc2c(O)cc(C)oc2=O)c(C)c1,9.41% (inactive)
7,O=C(O)CCCN1C(=O)C2C3c4ccccc4C(c4ccccc43)[C@@H]2C1=O (stereo not given in full),2.01% (inactive)
8,N#C/C(=C(/O)COC(=O)COc1ccc(Cl)cc1)c1nc2ccccc2[nH]1,35% (active)
9,COC(=O)c1[nH]c2ccccc2c1NC(=O)CN1CCCc2ccccc21,11.9% (inactive)
10,Cc1ccc2[nH]c(=O)c(CC(=O)O)c(-c3ccccc3)c2c1,-1.99% (inactive)
11,CC(CCN1CCN=C1N(C)C)c1ccccc1 (stereo not given),1.38% (inactive)
12,NC(=O)NCCCC(=O)O,-0.59% (inactive)
13,O=c1[nH]nc(SCCS(=O)(=O)c2ccc(F)cc2)n1-c1ccccc1C(F)(F)F,-4.89% (inactive)
14,O=C(C[n+]1cc(Br)cc2ccccc21)c1ccc(F)cc1,25.1% (active)
15,CC(C)(C)c1ccc(C(=O)NCCn2c(N)c(C#N)c3nc4ccccc4nc32)cc1,9.05% (inactive)
16,CC(C)OCCCNc1nc2c(c(=O)n(Cc3ccccc3F)c(=O)n2C)n1C,2.3% (inactive)
17,CC(=O)Nc1ccc(S(=O)(=O)N(C)c2nc3ccccc3nc2Cl)cc1,-0.11% (inactive)
18,COC(=O)c1ccc(/C=N/N2C(C)CCCC2C)cc1 (stereo not given),0.75% (inactive)
19,CCCCN(CCCC)CCNC(=O)CN1C(=O)COc2ccc(S(=O)(=O)N3CCOCC3)cc21,-4.55% (inactive)
20,CCOC(=O)c1c(CC(C)C)csc1/N=C/C1=C(O)CCCC1=O,98.3% (active)
21,CCC(C)CN1CCC(CO)(Cc2ccccc2Cl)CC1 (stereo not given),-0.69% (inactive)
22,Cc1cc(C)nc(NNC2=CC(=O)CC(C)(C)C2)n1,-0.26% (inactive)
23,Cc1cccc[n+]1CC(=O)c1ccccc1,-3.95% (inactive)

row,SMILES,inhibition
1,CCCNC(=S)N1CCC(NC(=O)c2ccc(OC)cc2)CC1,3.14% (inactive)
2,O=C(c1cccc(F)c1)N1CCN(c2ccc([N+](=O)[O-])c(N3CCCCC3)c2)CC1,-2.61% (inactive)
3,CC(C)C[C@@H](N)c1nnc(SCC(=O)c2ccc(Cl)cc2)o1,3.05% (inactive)
4,CN(C)c1ccc(/C=N\S(=O)(=O)c2ccccc2)cc1,0.48% (inactive)
5,COc1cc(C(=O)N2CCN(C)CC2)cc(OC)c1OC,1.91% (inactive)
6,CCn1c(/C=C/c2ccc([N+](=O)[O-])o2)nc2ccccc2c1=O,25.2% (active)
7,O=C(CSc1nc2ccc([N+](=O)[O-])cc2[nH]1)c1ccc(Cl)cc1,-2.05% (inactive)
8,COC(=O)c1cc(S(=O)(=O)NCC2CCN(Cc3ccc(Cl)cc3)CC2)cn1C,-1.04% (inactive)
9,COC(=O)Cc1[nH]n(-c2nc3ccccc3s2)c(=O)c1C(C)=Nc1ccc(OC)cc1,1.09% (inactive)
10,CCCCCCSc1ccc([C@@H]2[C@@H]3C(=O)N(CC)C(=O)[C@@H]3[C@]3(C(=O)OC)CCCCN23)cc1OC,1.68% (inactive)
11,Cc1sc2nc(COC(=O)C(NC(=O)c3ccc(Cl)cc3Cl)C(C)C)[nH]c(=O)c2c1C (stereo not given),33.1% (active)
12,CCOC(=O)c1sc(/N=C/C2=C(O)CC(C)(C)CC2=O)c(C(=O)OCC)c1C,-1.8% (inactive)
13,CS(=O)(=O)N(CC(=O)N/N=C/c1ccccn1)c1ccc(Oc2ccccc2)cc1,-0.87% (inactive)
14,OCC[C@H]1C[C@@H](O)[C@H](O)[C@]2(OCCCc3ccccc32)O1,-4.69% (inactive)
15,O=C(O)c1ccc(/C=C2\SC(=S)N(NC(=O)c3ccc(Br)cc3)C2=O)cc1,5.29% (inactive)
16,O=C(Nc1cc(-c2ccccc2)nn1-c1ccccc1F)c1ccc([N+](=O)[O-])cc1,1.59% (inactive)
17,Cc1ccc(S(=O)(=O)N2[C@@H](c3ccccc3F)C(C(=O)O)=CC[C@H]2c2ccc(Cl)cc2)cc1,-4.36% (inactive)
18,CS(=O)(=O)C1=NN2C(=N)/C(=C\c3ccc(OCCOc4ccccc4)cc3)C(=O)N=C2S1,2.39% (inactive)
19,COc1ccc2cc(C(=O)C3CCCN(C(=O)c4sc(C)nc4C)C3)ccc2c1 (stereo not given),-0.57% (inactive)
20,COCCNC(=O)/C(C#N)=C/c1nc(N(C)C)n(-c2ccc(F)cc2)c1Cl,1.88% (inactive)
21,NC(=O)c1c(Nc2nc3c(F)cccc3s2)sc2c1CCCC2,85.5% (active)
22,CCN1C(=O)N[C@@H](c2ccccc2)[C@H](C(C)=O)[C@H]1C,1.78% (inactive)
23,CCOc1ccc2nc(/N=C/c3nc(-c4ccccc4)oc3O)sc2c1,46.7% (active)

row,SMILES,inhibition
1,Cc1ccc(Cl)c(NC(=O)CN(C)CC(=O)Nc2ccc(F)c(F)c2F)c1Cl,2.01% (inactive)
2,CCOC(=O)C1=C(C)Nc2sc(C(=O)c3ccc(Br)cc3)c(N)c2C1c1ccc(C(=O)OC)cc1 (stereo not given),54.7% (active)
3,O=C1Nc2cc(C(=O)N3CCN(c4ccc(F)cc4)CC3)ccc2NC1CSCc1cccc(F)c1 (stereo not given),134% (active)
4,Cc1cc(C)c(S(=O)(=O)N2C=CC(C(F)(F)F)=NCC2)c(C)c1,-0.62% (inactive)
5,COc1cc(/C=N\Nc2nc(-c3cccs3)c(NC(C)=O)s2)ccc1O,-0.53% (inactive)
6,O=C(CNC(=O)C1COc2ccccc2O1)N/N=C/c1cc(Br)c(O)c(Br)c1 (stereo not given),2.18% (inactive)
7,CN1/C(=C\C(=O)c2oc3ccccc3c2N)C(C)(C)c2ccccc21,2.22% (inactive)
8,CCn1c(-c2cc(OC)ccc2OC)csc1=Nc1c(C)n(C)n(-c2ccccc2)c1=O,-1.13% (inactive)
9,COc1cccc(OC)c1C(=O)Nc1ccc2c(c1)n(C)c(=O)n2C,-1.47% (inactive)
10,Cc1cccc(C2=N/C(=C/c3cccs3)C(=O)O2)c1,-1.73% (inactive)
11,Cc1ccc(CC2S/C(=C(/C#N)C(=O)N3CCOCC3)N(c3ccccc3)C2=O)cc1 (stereo not given),27.6% (active)
12,O=C(COC(=O)c1cnccn1)Nc1cccc2ccccc12,-2.21% (inactive)
13,Cc1c(C(=O)N2CCCc3ccccc32)oc2ccccc12,-2.42% (inactive)
14,CC(C)NC(=O)c1ccc(Cl)cc1Cl,-0.44% (inactive)
15,COc1ccc(-n2c(C)cc(C(=O)CN3C(=O)NC4(CCc5ccccc54)C3=O)c2C)cc1 (stereo not given),-8.74% (inactive)
16,COc1ccc(-c2cc3nc(C)c(CCC(=O)NC(C)CCc4ccco4)c(C)n3n2)c(OC)c1 (stereo not given),0.65% (inactive)
17,CCOc1cc(-c2noc(CCCC(=O)NC3CCCCC3)n2)ccc1OC,3.27% (inactive)
18,CN1CCN(Cc2c(O)ccc3c2oc(=O)c2ccccc23)CC1,-1.97% (inactive)
19,O=C(CN1C(=O)NC2(CCCCC2)C1=O)NCCc1c[nH]c2ccccc12,-3.99% (inactive)
20,COc1ccc(NC(=O)c2sccc2SCC#N)cc1,-1.53% (inactive)
21,CN(c1ccccc1)c1ccc(/C=c2\s/c(=C(/C#N)C(=O)C(C)(C)C)n(Cc3ccco3)c2=O)cc1,151% (active)
